Sequences and labels used below:
T1: UNK ZnF1-3 (human, UniProt Q9C0B0 31-174)
T1 sequence: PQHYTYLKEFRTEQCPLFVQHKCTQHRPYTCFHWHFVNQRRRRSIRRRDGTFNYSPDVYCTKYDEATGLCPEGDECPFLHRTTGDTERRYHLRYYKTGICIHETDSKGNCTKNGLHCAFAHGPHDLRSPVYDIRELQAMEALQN

B1: chr2:47387792:47387793:-_ENSG00000143933_ENST00000272298|hu_hu|hu_hu_hu_mus_True|28_38 (ssRNA)
RNA: GGGAGUUCUACAGUCCGACGAUCUAAGGACAAUGACAGUAAGAUAAGGGAAGAAAACAUGGAGGAAUGAAGUCCUAAUUACUAUACAUGCAUAUUUUUUUGACAGUAGGGAGAAACACCUUUUACAGAUAAGUUACAAACAAACAACAGAGGAUUGAGCAUCA
B2: chr18:2804189:2804190:+_ENSG00000101596_ENST00000320876|hu_hu|FALSE|FALSE (ssRNA)
RNA: GGGAGUUCUACAGUCCGACGAUCCAAUGCCUUGGAUUUAAAACAUGACUCCUUCUUGAUACAAUGAAUUAUAAAAGCAAACUAGUUCCACAUAUUAAUUAUACGUUCAAGUCUAGUUCCUAAAAAGUCAUUUCUCUUUAACCUCAACAGAGGAUUGAGCAUCA
B3: chr15:76909541:76909542:-_ENSMUSG00000033565_ENSMUST00000166610|perfect_dup|motif|central (ssRNA)
RNA: GGGAGUUCUACAGUCCGACGAUCCAACAUGAUCAAUAAUUUAUACACAUGGAGAGUAAUACAAAAAAUAAUGAAUAAAAGCGGAAGAUCUAACUACUCAACCUUCACAAUUCCAGCUACUUGAUAAUAGGAGUAACCCAAUGACAACAGAGGAUUGAGCAUCA
B4: chr15:76909541:76909542:-_ENSMUSG00000033565_ENSMUST00000166610|perfect_dup|FALSE|FALSE (ssRNA)
RNA: B3 RNA with G82U, G83A
B5: 103221519_103221723_537_3pUTR_ENSMUSG00000041781_ENSMUST00000047357|mouse|control|control (ssRNA)
RNA: GGGAGUUCUACAGUCCGACGAUCCAAUCUGAGAGAACUUCAGCUGCUGUAUUUUGUCAAAGGCUGCAUCCACAUCAUCCAAUGUAAAGAGGGUAAAAUCUUCUGUAUUGUGUCGAGACUGAUAGAGGUCGUACAUGAACAUCUCAACAGAGGAUUGAGCAUCA
B6: chr4:25749455:25749456:-_ENSG00000091490_ENST00000264868|hu_hu|hu_hu_hu_mus_False|8_108 (ssRNA)
RNA: GGGAGUUCUACAGUCCGACGAUCGCAAGCACUAGGAUAGAAAAAUCCACAGGGGGAAAAAAUGUAAACCAAUGUACAAUGUUAUCGCCUUCCCUGUGUGUGGAGUGUUUGUCUCAAGGCUCCUUCUUGCCUUAUAAUUUGGGACAACAGAGGAUUGAGCAUCA

Where a chain is given by its changes, count along the chain named. Over roughly 24,000 sequences, “enrichment r” has its median near 0.99; the highest 2% begin near 3.7. The list comes from a sample in which the highest values are over-represented; it also holds similar and randomly drawn sequences.

The assay has as its target T1, UNK ZnF1-3. Description: nsRBNS (natural sequence RNA bind-n-seq); RBNS binding buffer (assumed for nsRBNS): 25 mM Tris pH 7.5, 150 mM KCl, 3 mM MgCl2, 0.01% Triton X-100, 500 ug/ml BSA, 20 U/ml SUPERase-In, 4 C; UNK is unkempt and MSI1 is Musashi-1; names of the RNAs are library labels; protein concentration not given here; high values mean tight binding.
Consider B1, for which the binding signal is 1.79 enrichment R.
As for B2, the figure is 1.05 enrichment R; as for B3, 8.91 enrichment R; as for B4, 6.42 enrichment R.
As for B5, the figure is 1.57 enrichment R; as for B6, 0.93 enrichment R.

These data come from publication PMC12136788.
